# ± gives the standard deviation of the averaged measurements.
# Tests used:
# Assay in all cases: promoter activity interaction Z-score (Lux/OD deviation from empty-vector control); higher = stronger promoter induction by the compound
# [1] = test system: E. coli BW25113 acrABp lux reporter
# In short: (§1)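 E. coli BW25113 luxCDABE reporter strains grew at 37°C in 40 µl LB Lennox in 384-well plates, with OD600 and luminescence read every 30 min for 12 h. After integration over 0–8 h for wild type or 1–9 h for deletion strains, wells under 10% of the median growth value were removed. Each score is the Z-transformed residual of growth-normalised luminescence fitted against a control.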
# [2] = test system: E. coli BW25113 micFp lux reporter
# In short: as §1
# [3] = test system: E. coli BW25113 ompFp lux reporter
# In short: as §1
# [4] = test system: E. coli BW25113 robp lux reporter
# In short: as §1
# [5] = test system: E. coli BW25113 soxSp lux reporter
# In short: as §1
# [6] = test system: E. coli BW25113 tolCp lux reporter
# In short: as §1
# [7] = 0.64 µg/ml, genetic background: wild type
# [8] = 0.64 µg/ml, genetic background: ΔmarA
# [9] = 0.64 µg/ml, genetic background: Δrob
# [10] = 0.64 µg/ml, genetic background: ΔsoxS
# [11] = 1.3 µg/ml, genetic background: wild type
# [12] = 1.3 µg/ml, genetic background: ΔmarA
# [13] = 1.3 µg/ml, genetic background: Δrob
# [14] = 1.3 µg/ml, genetic background: ΔsoxS
# [15] = 2.6 µg/ml, genetic background: wild type
# [16] = 2.6 µg/ml, genetic background: ΔmarA
# [17] = 2.6 µg/ml, genetic background: Δrob
# [18] = 2.6 µg/ml, genetic background: ΔsoxS
# [19] = 5.1 µg/ml, genetic background: wild type
# [20] = 5.1 µg/ml, genetic background: ΔmarA
# [21] = 5.1 µg/ml, genetic background: Δrob
# [22] = 5.1 µg/ml, genetic background: ΔsoxS
smiles,measurement,setting,value
C[n+]1ccc(-c2cc[n+](C)cc2)cc1 [Paraquat],promoter activity interaction Z-score,[1]; [7],0.0325 ± 0.07
same,promoter activity interaction Z-score,[1]; [8],0.871 ± 1.1
same,promoter activity interaction Z-score,[1]; [9],0.287 ± 0.14
same,promoter activity interaction Z-score,[1]; [10],-0.155 ± 0.38
same,promoter activity interaction Z-score,[1]; [11],-0.0426 ± 0.21
same,promoter activity interaction Z-score,[1]; [12],0.412 ± 0.8
same,promoter activity interaction Z-score,[1]; [13],0.484 ± 0.32
same,promoter activity interaction Z-score,[1]; [14],0.177 ± 0.18
same,promoter activity interaction Z-score,[1]; [15],0.406 ± 0.016
same,promoter activity interaction Z-score,[1]; [16],0.865 ± 0.77
same,promoter activity interaction Z-score,[1]; [17],0.362 ± 0.13
same,promoter activity interaction Z-score,[1]; [18],0.148 ± 0.023
same,promoter activity interaction Z-score,[1]; [19],0.966 ± 0.12
same,promoter activity interaction Z-score,[1]; [20],0.0695 ± 0.017
same,promoter activity interaction Z-score,[1]; [21],1.06 ± 0.54
same,promoter activity interaction Z-score,[1]; [22],0.747 ± 0.85
same,promoter activity interaction Z-score,[2]; [7],0.149 ± 0.24
same,promoter activity interaction Z-score,[2]; [8],1.489 ± 0.0083
same,promoter activity interaction Z-score,[2]; [9],1.28 ± 0.4
same,promoter activity interaction Z-score,[2]; [10],-0.129 ± 0.0025
same,promoter activity interaction Z-score,[2]; [11],0.566 ± 0.14
same,promoter activity interaction Z-score,[2]; [12],2.36 ± 0.1
same,promoter activity interaction Z-score,[2]; [13],2.69 ± 0.87
same,promoter activity interaction Z-score,[2]; [14],-0.0229 ± 0.11
same,promoter activity interaction Z-score,[2]; [15],1.23 ± 0.11
same,promoter activity interaction Z-score,[2]; [16],3.79 ± 0.15
same,promoter activity interaction Z-score,[2]; [17],4.57 ± 1.3
same,promoter activity interaction Z-score,[2]; [18],-0.156 ± 0.22
same,promoter activity interaction Z-score,[2]; [19],3.89 ± 0.099
same,promoter activity interaction Z-score,[2]; [20],5.91 ± 1.2
same,promoter activity interaction Z-score,[2]; [21],8.849 ± 0.017
same,promoter activity interaction Z-score,[2]; [22],-0.509 ± 0.16
same,promoter activity interaction Z-score,[3]; [7],0.528 ± 0.083
same,promoter activity interaction Z-score,[3]; [8],0.49 ± 0.27
same,promoter activity interaction Z-score,[3]; [9],0.489 ± 0.56
same,promoter activity interaction Z-score,[3]; [10],0.272 ± 0.36
same,promoter activity interaction Z-score,[3]; [11],0.484 ± 0.34
same,promoter activity interaction Z-score,[3]; [12],0.321 ± 0.0078
same,promoter activity interaction Z-score,[3]; [13],0.81 ± 0.54
same,promoter activity interaction Z-score,[3]; [14],0.308 ± 0.03
same,promoter activity interaction Z-score,[3]; [15],0.864 ± 0.28
same,promoter activity interaction Z-score,[3]; [16],0.472 ± 0.45
same,promoter activity interaction Z-score,[3]; [17],1.09 ± 0.6
same,promoter activity interaction Z-score,[3]; [18],0.514 ± 0.2
same,promoter activity interaction Z-score,[3]; [19],1.34 ± 0.52
same,promoter activity interaction Z-score,[3]; [20],0.867 ± 0.69
same,promoter activity interaction Z-score,[3]; [21],1.96 ± 1.2
same,promoter activity interaction Z-score,[3]; [22],-2.03
same,promoter activity interaction Z-score,[4]; [7],-0.182 ± 0.091
same,promoter activity interaction Z-score,[4]; [8],0.325 ± 0.15
same,promoter activity interaction Z-score,[4]; [9],0.533 ± 0.16
same,promoter activity interaction Z-score,[4]; [10],0.786 ± 0.081
same,promoter activity interaction Z-score,[4]; [11],0.394 ± 0.0088
same,promoter activity interaction Z-score,[4]; [12],-0.0344 ± 0.25
same,promoter activity interaction Z-score,[4]; [13],0.769 ± 0.054
same,promoter activity interaction Z-score,[4]; [14],1.6 ± 0.18
same,promoter activity interaction Z-score,[4]; [15],0.405 ± 0.13
same,promoter activity interaction Z-score,[4]; [16],-0.176 ± 0.36
same,promoter activity interaction Z-score,[4]; [17],-0.103 ± 0.18
same,promoter activity interaction Z-score,[4]; [18],0.939 ± 0.087
same,promoter activity interaction Z-score,[4]; [19],-1.49 ± 0.031
same,promoter activity interaction Z-score,[4]; [20],-1.22 ± 0.88
same,promoter activity interaction Z-score,[4]; [21],-1.65 ± 0.29
same,promoter activity interaction Z-score,[4]; [22],-2.13
same,promoter activity interaction Z-score,[5]; [7],2.83 ± 0.11
same,promoter activity interaction Z-score,[5]; [8],2.9 ± 0.097
same,promoter activity interaction Z-score,[5]; [9],3.15 ± 0.6
same,promoter activity interaction Z-score,[5]; [10],3.26 ± 0.44
same,promoter activity interaction Z-score,[5]; [11],4.46 ± 0.059
same,promoter activity interaction Z-score,[5]; [12],4.28 ± 0.14
same,promoter activity interaction Z-score,[5]; [13],5.3 ± 1.6
same,promoter activity interaction Z-score,[5]; [14],4.33 ± 0.021
same,promoter activity interaction Z-score,[5]; [15],6.809 ± 0.059
same,promoter activity interaction Z-score,[5]; [16],7.02 ± 1.1
same,promoter activity interaction Z-score,[5]; [17],7.7 ± 0.67
same,promoter activity interaction Z-score,[5]; [18],5.69 ± 0.3
same,promoter activity interaction Z-score,[5]; [19],13.3 ± 0.42
same,promoter activity interaction Z-score,[5]; [20],13.9 ± 0.57
same,promoter activity interaction Z-score,[5]; [21],13.2 ± 0.83
same,promoter activity interaction Z-score,[5]; [22],7.48 ± 0.55
same,promoter activity interaction Z-score,[6]; [7],0.284 ± 0.95
same,promoter activity interaction Z-score,[6]; [8],0.749 ± 0.29
same,promoter activity interaction Z-score,[6]; [9],0.775 ± 0.4
same,promoter activity interaction Z-score,[6]; [10],-0.838 ± 0.78
same,promoter activity interaction Z-score,[6]; [11],-0.11 ± 0.4
same,promoter activity interaction Z-score,[6]; [12],1.44 ± 1.1
same,promoter activity interaction Z-score,[6]; [13],0.62 ± 0.32
same,promoter activity interaction Z-score,[6]; [14],0.0157 ± 0.29
same,promoter activity interaction Z-score,[6]; [15],2.66 ± 0.41
same,promoter activity interaction Z-score,[6]; [16],3 ± 0.23
same,promoter activity interaction Z-score,[6]; [17],2.88 ± 0.087
same,promoter activity interaction Z-score,[6]; [18],-0.245 ± 1.2
same,promoter activity interaction Z-score,[6]; [19],3.73 ± 0.21
same,promoter activity interaction Z-score,[6]; [20],6.42 ± 0.38
same,promoter activity interaction Z-score,[6]; [21],3.99 ± 0.79
same,promoter activity interaction Z-score,[6]; [22],-0.515 ± 0.099

# From the supplement of paper PMC12282887
